Screening results deposited in PubChem by several laboratories.
A selection: hits, their analogues and other compounds. The true share with any hit is near 3.1%.
TWEAK Fn14 block: blocks TWEAK-Fn14 interaction in a reporter cell assay; TWEAK-stimulated Fn14 reporter cells, luciferase luminescence, 8 h; inhibition, % at 10 µM; 2% of 360,000 active; AID 1159606; in the data active = inhibition above about 50%
LGR2 inh: Drosophila LGR2 receptor signaling inhibition. HEK293 LGR2, CRE-luciferase, bursicon-stimulated, 4 h. inhibition, % at 9.99 µM. 0.35% of 380,000 active;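 active = drop in luminescence signal, shown as inhibition above about 50% in the replicate tests, limit read from the data, passing the limit was not always enough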;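 also: agonist challenge used bursicon conditioned medium at about half maximal strength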
PAX8 inh HTS: lowers PAX8-driven luciferase in RMG-I cells. RMG-I TPO-luciferase reporter, SteadyGlo, 24 h. inhibition, % at 12.6 µM. 1.2% of 360,000 active;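 active = mean replicate inhibition at least 60% with every replicate also reaching 60%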;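 also: luciferase light reporting Pax8 driven TPO promoter activity; plate controls were median of neutral control wells for no effect and mitoxantrone controls for full effect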
EBV LMP1 NFkB: inhibitors of Epstein-Barr LMP1-induced NF-kappaB reporter. LMP1-induced NF-kappaB luciferase reporter cells, luminescence. inhibition, % at 12.5 µM. 0.69% of 350,000 active. AID 504558; in the data active = inhibition above about 41%;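 also: 0% = neutral control wells and 100% = reference inhibitor control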
TROY signal inh: blocks TROY-dependent signaling in reporter cells; Q293 LMP1-TROYcd NF-kB luciferase reporter, 4 h; inhibition, % at 10 µM; 0.98% of 360,000 active; AID 1347056;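 active = compounds whose plate-normalised and pattern-corrected inhibition of the luciferase reporter signal at the single screening dose is 50% or more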
EWS-Fli block: blocks EWS/Fli oncoprotein-driven transcription | A673 NR0B1-luciferase reporter, viability-normalised | inhibition, % at 12.6 µM | 0.67% of 350,000 active | AID 651661;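 active = mean inhibition of at least 50% after viability correction, with every replicate also passing that limit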;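 also: firefly luciferase signal divided by Alamar Blue viability fluorescence both relative to DMSO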
* = called active by the depositor; ? = inconclusive; . = no result shown.

SMILES | TWEAK Fn14 block | LGR2 inh | PAX8 inh HTS | EBV LMP1 NFkB | TROY signal inh | EWS-Fli block
CC[N+](C)(C)Cc1ccccc1Br | -14 | 9 | -11 | 83* | 5 | -7
O=C(N[C@H]1CC[C@H](CC(=O)N2CCOCC2)O[C@@H]1CO)c1ccccn1 | . | 15 | . | . | . | .
CC(C)(C)OC(=O)CC[C@@H](C(=O)NCCCCCCCCCCC(=O)N1CCN(C(=O)OC(C)(C)C)CC1)n1cc(CCCCCNC(=O)OC(C)(C)C)nn1 | 13 | 0 | 18 | 6 | -14 | -4
Nc1nnc(SCc2ccc(Cl)cc2)s1 | 68* | . | . | -5 | . | .
CC(=NNC(=S)N1CCCCC1)c1ccccn1 | 5 | -7 | 21 | 57* | -18 | 6
Cc1noc(C)c1S(=O)(=O)N(C)C[C@@H]1OCCCC[C@@H](C)Oc2ccc(NS(C)(=O)=O)cc2C(=O)N([C@@H](C)CO)C[C@@H]1C | . | -7 | . | . | . | -12
CC(C)C#Cc1ccc([C@@H]2[C@H](CO)N3C(=O)CN(C(=O)c4ccc5c(c4)OCO5)C[C@@H]23)cc1 | . | 15 | . | . | . | -6
COc1cccc(NC(=O)N[C@@H]2CC[C@@H](CC(=O)Nc3ccccc3)O[C@H]2CO)c1 | . | 9 | 2 | . | . | -4
Cc1ccc(S(=O)(=O)Nc2cccc3cccnc23)cc1 | 107* | . | ? | -8 | 79* | .
COc1ccc(S(=O)(=O)N(C)C[C@@H]2Oc3ccc(NC(=O)NC(C)C)cc3C(=O)N([C@@H](C)CO)C[C@H]2C)cc1 | . | 3 | . | . | . | 3
CC(C)c1ccc(Nc2c([N+](=O)[O-])c(=O)n(C)c3ccccc23)cc1 | -6 | . | 6 | -10 | -5 | 12
CCS(=O)(=O)N1Cc2ccccc2CC1C(=O)Nc1nc2ccccc2s1 (stereo not drawn) | 81* | 58* | -75 | -7 | 70* | .
O=C(Cc1ccc([N+](=O)[O-])cc1)N1CCN=C1SCc1ccccc1 | -14 | -5 | 11 | 6 | -11 | 0
C[C@@H]1CCCCO[C@@H](CN(C)Cc2ccc3c(c2)OCO3)[C@@H](C)CN([C@H](C)CO)C(=O)c2cc(NC(=O)Nc3ccc(F)cc3)ccc2O1 | . | -10 | 16 | . | . | -11
O=C(C[C@H]1CC[C@H]2[C@@H](COC[C@@H](O)CN2Cc2nccs2)O1)NCc1ccccc1F | . | 30 | 15 | . | . | 0
C[C@@H]1CN([C@@H](C)CO)C(=O)c2cc(NC(=O)c3ccncc3)ccc2O[C@@H]1CN(C)S(=O)(=O)c1cccs1 | . | 7 | . | . | . | -8
Cc1ccc(S(=O)(=O)N(C)C[C@@H]2Oc3ccc(NC(=O)Cc4ccccc4)cc3C(=O)N([C@@H](C)CO)C[C@H]2C)cc1 | . | -1 | 21 | . | . | 6
N#C/C(=C\Nc1ccccc1O)c1nc2ccccc2o1 | 43 | 37 | 27 | -1 | 52* | -13
O=C(C[C@@H]1CC[C@@H]2[C@H](COC[C@H](O)CN2Cc2ccncc2)O1)NCc1ccccc1Cl | . | -5 | . | . | . | .
CCCCCOC(=O)c1[nH]c2c(c1C)C(=O)CC(c1ccco1)C2 (stereo not drawn) | 39 | . | . | 7 | 21 | .
C[C@H]1CN([C@@H](C)CO)S(=O)(=O)c2ccc(C#CCC3CCCC3)cc2O[C@H]1CN(C)C(=O)CN(C)C | . | 6 | 64* | . | . | 52
OC(C1=CC(=Cc2ccncc2)c2ccccc21)c1ccncc1 (stereo not drawn) | 55* | 12 | 32 | 17 | 29 | 40
Cc1cc(C)c2nc(NNC(=O)c3ccc(S(=O)(=O)N4CCCCC4)cc3)sc2c1 | -23 | . | . | 31 | -3 | -12
O=[N+]([O-])c1c(Cl)cc(Cl)cc1Cl | . | 9 | . | . | . | 5
O=C(C[C@H]1CC[C@@H](NC(=O)C2CCC2)[C@H](CO)O1)NC1CCCCC1 | . | 11 | . | . | . | 0
SMILES | TWEAK Fn14 block | LGR2 inh | PAX8 inh HTS | EBV LMP1 NFkB | TROY signal inh | EWS-Fli block
C[C@H](CO)N1C[C@H](C)[C@@H](CN(C)S(=O)(=O)c2cccs2)OCCCC[C@H](C)Oc2ccc(NC(=O)Nc3cccc4ccccc34)cc2C1=O | . | 13 | -6 | . | . | 11
Cc1ccc(-c2ccc(=O)n(CCC(=O)NCCN3CCCCC3C)n2)cc1 (stereo not drawn) | 87* | . | . | -1 | . | .
O=C(C[C@H]1CC[C@H](NC(=O)Cc2cccnc2)[C@@H](CO)O1)NCc1ccc2c(c1)OCO2 | . | 9 | -8 | . | . | -8
O=C(N/N=C/c1c(F)cccc1Cl)C1CC1 | 45 | 0 | -2 | 2 | -22 | -3
c1ccc(CNc2nc(Oc3ccncc3)c3sccc3n2)cc1 | 99* | -21 | -12 | . | -10 | 4
CCC(=O)Nc1ccc2c(c1)C(=O)N(C)[C@@H]1CC[C@H](CC(=O)O)O[C@H]1CO2 | . | -26 | 0 | . | . | 5
CCNC(=O)C[C@@H]1CC[C@@H]2[C@H](COC[C@H](O)CN2Cc2ccccc2F)O1 | . | -15 | -1 | . | . | -7
CN=c1sc2c(n1C)C(=O)c1ccccc1C2=O | 89* | -5 | -5 | 4 | 48 | -2
O=S(=O)(NCC1CCCO1)c1cnc(Cl)c(Br)c1 (stereo not drawn) | -14 | -6 | 110* | -18 | -7 | 12
COc1ccc(CN(C)C[C@H]2Oc3ccc(NS(=O)(=O)c4cn(C)cn4)cc3CC(=O)N([C@H](C)CO)C[C@@H]2C)cc1 | . | 6 | -6 | . | . | -7
Cc1ccc(C(=O)N/N=C\c2c(C)nn(-c3ccccc3)c2Cl)cn1 | 3 | -25 | 8 | -1 | -12 | .
CO[C@H]1CN(C)C(=O)c2cc(NC(=O)NC3CCCCC3)ccc2OC[C@@H](C)N(CC2CCOCC2)C[C@@H]1C | . | -2 | 8 | . | . | -2
CNC[C@H]1Oc2cc(C#CC3CCCC3)ccc2S(=O)(=O)N([C@H](C)CO)C[C@H]1C | . | 27 | -6 | . | . | -11
Cc1ccc(S(=O)(=O)Nc2ccc3c(c2)CC(=O)N([C@H](C)CO)C[C@H](C)[C@H](CN(C)Cc2ccc(C(=O)O)cc2)O3)cc1 | . | -34 | 0 | . | . | -6
Cc1nc(N)sc1-c1csc(Nc2ncccn2)n1 | 50* | -19 | -40 | 6 | 33 | -25
CC(=O)N1/C(=C/c2ccc(N(C)C)cc2)C(=O)c2ccccc21 | 86* | 75* | 18 | 28 | 66* | 29
COc1cc2c(cc1NC(=O)CN1C(=O)NC3(CCc4ccccc43)C1=O)oc1ccccc12 (stereo not drawn) | 62* | . | 17 | -20 | 5 | .
